# Reference: PubChem BioAssay AID1347075 (National Center for Advancing Translational Sciences (NCATS), 2019)
# About 5,500 (1.4%) of roughly 400,000 compounds were called active. Another 9% or so got no clear call; they are omitted. This excerpt belongs to a sample that is enriched for actives. Values without a mark were called inactive. The call rests on the fitted dose curve; in most records, active means well fitted cell-killing curve with a large enough effect; inconclusive means small, poorly fitted or top-dose-only effect, or effect the other way; inactive means flat fitted curve, though single readings scatter.
# Experiment: qHTS assay for MDR1-selective chemotherapeutics: Primary screen using the parental adenocarcinoma cell KB-3-1; further: nearly all actives have a fitted effect of over 60% in size
# Settings: KB-3-1 viability, CellTiter-Glo ATP luminescence, 72 h; series mostly up to 46.1 µM; activity change, negative = cytotoxic: at the top concentration
# Summary of the method: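 KB-3-1 cells, DMEM (no phenol red) + 10% FBS; compound by pin transfer, 72 h, 37 °C. Readout: CellTiter-Glo luminescence after 10 min. Data normalized, curve-fitted.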
# On the % scale 0 is the no-effect control and ±100 the full control effect; potency means the concentration at half of the fitted maximal effect.
Compound,"activity change, negative = cytotoxic",Potency
CC(C)Oc1cccc(-c2cnc(N3CCC(C(N)=O)CC3)s2)c1,16.4%,–
Cn1c(-c2ccco2)nc2cc3ccccc3cc21,–,18.4 µM (active)
N#Cc1ccc[n+](CC(=O)c2ccc(O)c(O)c2)c1,24.8%,–
CCOC(=O)CN1C(C(=O)c2ccccc2)=C(OC(=O)C(C)(C)C)c2ccccc2S1(=O)=O,5.45%,–
O=C(NNC(=O)c1ccccc1O)c1ccccc1O,–,2.59 µM (active)
CN(C)c1ccc(/C=C/C=C/c2ccnc3ccccc23)cc1,–,5.8 µM (active)
COc1cccc(-c2nnc(SCCOc3ccc4c(C)cc(=O)oc4c3)o2)c1,6.22%,–
CCN(CC)S(=O)(=O)c1cc(C(=O)Nc2cc(S(=O)(=O)N3CCOCC3)ccc2N2CCCC2)ccc1F,-7.07%,–
Cc1ccc(-c2nc(CS(=O)(=O)CC(=O)NCc3ccccc3Cl)c(C)o2)cc1,16.7%,–
COCCn1c(SCC(=O)c2cc(C)ccc2C)nc2cc(C(=O)NC3CCCC3)ccc2c1=O,9.54%,–
COc1cc(Cn2c3ccc(NC(=O)CC(C)c4ccccc4)cc3c(=O)n2C)ccc1F (centres undefined),–,16.4 µM (active)
O=C(NNC(=S)NC(=O)c1cn(-c2ccccc2)nc1-c1ccccc1)c1ccncc1,–,8.2 µM (active)
Cc1cc(C)cc(NS(=O)(=O)c2ccc(-c3cc(C)no3)s2)c1,–,3.26 µM (active)
Cc1cccc(N2CCN(C(=O)c3cc4c(=O)oc5ccccc5c4s3)CC2C)c1 (centres undefined),-10.4%,–
O=C1C=C(c2ccnc3cc(Cl)ccc23)C[C@@H](c2ccc3c(c2)OCO3)C1,–,23.1 µM (active)
COc1cc(OC)c(NC(=O)c2nc(-c3ccncc3)no2)cc1Cl,-2%,–
O=C(COC(=O)c1ccccc1O)NCc1ccco1,10.9%,–
NS(=O)(=O)c1ccc(CNC(=O)c2cnccn2)cc1,3.21%,–
C/C(=N/Nc1ccc(Cl)cc1)c1cnnc(-c2ccccc2)n1,2.92%,–
COc1ccc(CNC(=O)COCc2cc(-c3cccs3)on2)cc1OC,-12.5%,–
COc1ccccc1CNC(=O)CCn1c(=O)c2ccccc2n(CC(=O)Nc2cccc(Cl)c2)c1=O,1.39%,–
Cc1ccc(S(=O)(=O)N2CCN(C)CC2)cc1,0.612%,–

Compound,"activity change, negative = cytotoxic",Potency
CC(OC(=O)CN1C(=O)c2ccccc2C1=O)C(=O)c1ccccc1 (centres undefined),7.26%,–
Cc1cccc(-n2c(=O)c3c(c4cc(C)ccc4n3C)n(CC(=O)Nc3ccccc3Cl)c2=O)c1,-6.17%,–
CNc1cncc(-c2ccc(NS(C)(=O)=O)cc2)n1,–,2.91 µM (active)
Cc1c2cnn(-c3ccccc3)c(=O)c2c(C)n1C(C)C(=O)Nc1ccc(Br)cc1F (centres undefined),5.69%,–
COc1ccc(NC(C)=O)cc1NC(=O)CN1CCN(c2ccc(F)cc2)CC1,1.07%,–
O=C(CSc1ccsc1[N+](=O)[O-])N1CCCCC1,–,18.4 µM (active)
CC(O)(c1cccc(F)c1)c1nc(-c2ccc3c(c2)OCO3)cs1 (centres undefined),0%,–
Cc1cccc(CC(=O)N2CC(=O)Nc3ccc(F)cc3C2c2ccccc2)c1 (centres undefined),2.67%,–
Cc1ccccc1NC(=O)c1ccc(COc2ccc3c(C)cc(=O)oc3c2)cc1,4.61%,–
CCC(C)[C@H]1COCCS(=O)(=O)N1Cc1ccc(C)cc1 (some centres undefined),15.7%,–
Cc1cc(C)c(NC(=O)CCc2c(C)nc3c(c(C)nn3C(C)(C)C)c2C)c(C)c1,20.8%,–
Cc1ccc(C)c(S(=O)(=O)c2nnn3c2nc(N2CCOCC2)c2sccc23)c1,-0.269%,–
CCc1nc2ccc(C(=O)N3CCN(c4cc(Cl)ccc4C)CC3)cc2nc1CC,0%,–
CCOC(=O)c1cccc(NC(=O)CCOc2ccccc2)c1,-5.85%,–
CN(C)c1ccc(/C=C2\C=Cc3ccccc32)cc1Br,11%,–
CC1Cc2ccccc2N1S(=O)(=O)c1ccc(Cl)nc1 (centres undefined),4.04%,–
Cc1ccc2c(c1)C1CN(C)CCC1N2S(=O)(=O)c1ccc(Oc2ccc([N+](=O)[O-])cc2)cc1 (centres undefined),–,18.4 µM (active)
O=C(NCc1ccc(F)cc1)c1ccc(Cn2c(SCc3ccc(F)cc3)nc3cccnc32)cc1,-6.9%,–
COc1ccccc1CN1CCN(Cc2cc(OC)c(OC)cc2OC)CC1,-27.7%,–
CC(=O)Nc1ccc(NC(=O)c2cc3sccc3n2Cc2ccc(F)cc2)cc1,3.11%,–
CSc1ccc(CCNC(=O)c2cc(C)nc3c2c(C)nn3-c2cccc(F)c2)cc1,1.14%,–
Fc1ccc(-c2csc(-c3ccc(C4SCCS4)cc3)n2)cc1F,2.11%,–

Compound,"activity change, negative = cytotoxic",Potency
Cc1cc(-c2ccc(C)c(S(=O)(=O)N3c4ccccc4CC3C)c2)on1 (centres undefined),–,14.6 µM (active)
Cc1ccc(Nc2ccc3cc(S(=O)(=O)N4CCCCC4)ccc3n2)cc1F,1.58%,–
CCc1ccccc1N1CN(Cc2ccco2)CNC1=S,2.61%,–
Cc1cccc(C(=O)NCCc2nc3ccccc3n2Cc2ccccc2Cl)c1,-12%,–
Cc1cc(C)c(NC(=O)Cn2c(SCC(=O)NCc3ccccc3)nc3ccccc32)c(C)c1,10.2%,–
COc1ccc(CNC(=O)c2ccc3c(O)c(S(=O)(=O)c4ccccc4)c(=O)[nH]c3c2)cc1,3.06%,–
O=C(Nc1ccc(Cl)cc1)c1cnn2c1NC(=C1CC1)C=C2C(F)F,29.6%,–
CCCCCc1c(Cc2ccccc2)ncn1CCc1ccccc1OC,–,16.4 µM (active)
CCOc1ccc(N=C2NC(=O)S/C2=C\c2ccc(O)cc2)cc1,-1.86%,–
COc1ccc(Cn2c(=O)oc3ccccc32)cc1,-5.14%,–
Cc1cc(=O)oc2cc(OC(C)C(=O)NCCc3ccc(S(N)(=O)=O)cc3)ccc12 (centres undefined),9.37%,–
COc1ccc(OC)c(NC(=O)Cn2c(=O)n(Cc3ccccc3)c(=O)c3ccccc32)c1,-13.4%,–
COC(=O)C1(C)NC(c2ccc(C)cc2)C2C(=O)N(c3ccc(F)cc3)C(=O)C21 (centres undefined),-1.4%,–
N#C/C(=C\c1cccc(F)c1)c1nc(-c2cc3c(ccc4ccccc43)oc2=O)cs1,9.73%,–
CCOc1ccc(-n2c(SCC(=O)Nc3cc(C(=O)O)ccc3Cl)nc3ccccc3c2=O)cc1,-4.78%,–
CC(NC(=O)c1cc2c(=O)n3ccccc3nc2n(C(C)C)c1=N)c1ccccc1 (centres undefined),0.478%,–
COc1cccc(CNC(=O)c2nnn(CC(=O)Nc3cc(C)ccc3C)c2N)c1,6.77%,–
Cc1csc(NCC(=O)c2c[nH]c3ccccc23)n1,-70.7%,–
COc1ccc(C(C#N)=C2C=CC(=NO)c3ccccc32)cc1,–,0.82 µM (active)
Cc1nn(C(C)C(=O)NCCc2ccccc2)c(=O)c2c1sc1ccccc12 (centres undefined),3.29%,–
